Source: ChEMBL document CHEMBL3433997, “St. Jude Leishmania screening dataset” (2016)

What was measured:
Type in all cases: functional
[1] = molecular target: Solute carrier family 2, facilitated glucose transporter member 1 (Homo sapiens) (UniProt P11166); test: ST_JUDE_LEISH: Cytotoxicity at 2uM final concentration against transgenic Leishmania Mexicana promastigotes LmGLUT1 that are glucose transport deficient and complemented with the human glucose transporter GLUT1. Activity is measured by DNA content using SYBR green in vitro
[2] = molecular target: Hexose transporter 1 (Plasmodium falciparum) (UniProt O97467); test: ST_JUDE_LEISH: Cytotoxicity at 2uM final concentration against transgenic Leishmania Mexicana promastigotes LmPfHT that are glucose transport deficient and complemented with the Plasmodium falciparum hexose transporter. Activity is measured by DNA content using SYBR green in vitro
[3] = molecular target: Glucose transporter (Leishmania mexicana) (UniProt O61059); test: ST_JUDE_LEISH: Cytotoxicity at 2uM final concentration against transgenic Leishmania Mexicana promastigotes LmGT2 that are glucose transport deficient and complemented with the L. Mexicana glucose transporter 2. Activity is measured by DNA content using SYBR green in vitro

Sequence of Solute carrier family 2, facilitated glucose transporter member 1 (Homo sapiens) (P11166 whole entry): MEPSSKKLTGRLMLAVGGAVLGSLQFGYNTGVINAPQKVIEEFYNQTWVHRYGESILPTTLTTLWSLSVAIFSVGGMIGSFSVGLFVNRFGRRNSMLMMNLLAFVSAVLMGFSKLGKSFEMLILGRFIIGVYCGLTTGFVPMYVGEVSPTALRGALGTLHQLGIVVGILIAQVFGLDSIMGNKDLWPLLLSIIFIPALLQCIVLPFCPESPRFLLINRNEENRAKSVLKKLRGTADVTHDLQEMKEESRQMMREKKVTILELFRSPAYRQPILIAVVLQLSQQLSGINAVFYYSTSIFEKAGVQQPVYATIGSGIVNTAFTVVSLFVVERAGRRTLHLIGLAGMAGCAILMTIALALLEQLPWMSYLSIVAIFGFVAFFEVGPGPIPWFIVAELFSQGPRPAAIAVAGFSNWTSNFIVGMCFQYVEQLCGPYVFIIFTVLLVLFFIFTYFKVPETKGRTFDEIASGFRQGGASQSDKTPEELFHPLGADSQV

SMILES | inhibition [1] [%] | inhibition [2] [%] | inhibition [3] [%]
Cc1c[nH]c(-c2cccc(C(=O)NC3CCC(CCN4CCc5ccc(C#N)cc5CC4)CC3)c2)n1 (centres undefined) | 2.16 | 1.04 | 1.55
Cc1cc(N2CCN(C(=O)OC(C)(C)C)CC2)ccc1N | 6.77 | 8.78 | 7.39
COc1ccc(CCON2C(=N)N=C(N)NC2(C)C)cc1OC | 2.04 | 2.62 | 3.2
Cc1cc(OCCCN2CCC(NS(=O)(=O)c3cc(Br)c(Cl)s3)CC2)c2ccccc2n1 | -1.11 | -0.46 | -0.25
CCOC(=O)c1ccc(NC(=O)N[C@H]2CCN(CCCCCNC(=O)/C=C/c3ccc(Cl)c(Cl)c3)C2)cc1 | 4.4 | 2.51 | 5.84
O=S(=O)(ON=C1CCc2ccccc21)c1ccc(Cl)cc1 | 1.95 | -0.07 | 3.35
CCc1cc(NC(=O)Nc2ccnc3ccccc23)ccc1OC | 19 | 17.9 | 11.6
CC1CCCCN1CCCNc1ncc2c(-c3ccc(NC(=O)Nc4cc(C(F)(F)F)ccc4F)c(F)c3)nn(C)c2n1 (centres undefined) | 1.38 | -0.99 | 0.83
SC(=Nc1ccc(Cl)c(Cl)c1)NN=Cc1ccccn1 | 1.55 | 1.69 | -1.58
COc1ccc(-c2ccc(NC(=O)c3ccc(Cl)cc3)cc2)cc1CN1CCC(O)CC1 | 3.31 | 2.62 | 2.54
CC1(C)NC(N)=NC(=N)N1OCCCCOc1ccc(Cl)cc1C1CCCCC1 | 18 | 26.4 | 11.5
Cc1cccc2nc(-c3cccc(-c4ccc(NC(=O)Nc5ccc(Cl)cc5)cc4)c3)[nH]c12 | 4.43 | 5.13 | -3.06
N#Cc1ccc(C=NNc2nc3ccccc3[nH]2)cc1 | 3.61 | 1.98 | -0.11
COc1ccc(Nc2cc(C)c3cc(NC(=O)c4ccncc4)ccc3n2)cc1 | 0.86 | 2.43 | 0.74
CCOC(=O)NC1=NC(C)(C)N(OCc2cccc3c2ccc2ccccc23)C(NC(=O)OCC)=N1 | 10.7 | 11.1 | 10.3
OC(CNc1ccnc(Nc2cccc(OCCCN3CCOCC3)c2)n1)c1ccccc1 (centres undefined) | 0.76 | 0.43 | -0.96
COc1ccc(NC(=O)/C=C/c2cc(Br)ccc2F)cc1OCCN(C(C)C)C(C)C | 0.52 | 0.38 | 0.14
O=C(Nc1ccccc1F)NC1CCN(c2ccnc(Nc3ccc(F)cc3)n2)CC1 | 2.94 | 2.19 | 0.02
N#Cc1ccc(N2CCN(Cc3cccc(-c4cccc(-c5nc6cc(C(F)(F)F)ccc6[nH]5)c4)c3)CC2)nc1 | 0.03 | 0.73 | -2.37
N=C(NCCc1c[nH]c2ccccc12)NCc1ccccc1Cl | -1.93 | -1.07 | -1.16
Cc1[nH]c(C)c(-c2ccc(CCc3ccc(F)cc3F)cc2)c(=O)c1Cl | 0.89 | 1.94 | -0.68
N#Cc1ccc(CN2CCCN(Cc3cccc(NC(=O)c4ccc(Cl)c(Cl)c4)c3)CC2)cc1 | 9.73 | 7.09 | 9.89
Cc1ccc2sc(N3CCN(C(=O)c4ccc([N+](=O)[O-])o4)CC3)nc2c1C | 44.5 | 44.3 | 13.7
O=C(COc1ccccc1)Nn1cnc2ccccc21 | 3.76 | 0.83 | 0.3

SMILES | inhibition [1] [%] | inhibition [2] [%] | inhibition [3] [%]
N#Cc1ccc(-c2ccc(C(=O)NCCCCN3CCC(c4ccc5c(c4OCC(N)=O)CCCC5)CC3)cc2)cc1 | 1.23 | 0.2 | 1.1
O=C(Nc1ccc(F)cc1)c1nc2ccccc2nc1Cl | 4.1 | 3.68 | 4.22
CCN(CCNC(=O)C1CCN(c2cc(-c3cccc(C)c3)ncn2)CC1)Cc1ccccc1 | 4.41 | 3.37 | 4.06
O=C(Nc1nc2ccc(Cl)cc2s1)c1csnn1 | -1.77 | -1.39 | -5.77
FC(F)(F)c1ccc2[nH]c(-c3cccc(-c4cccc(CNCCN5CCNCC5)c4)c3)nc2c1 | -0.06 | 3.11 | 1.99
COC(=O)c1c(C#N)c(OC)cc(O)c1CSC[C@@H](CN1CCCCC1)Nc1nc(-c2ccc([N+](=O)[O-])cc2)cs1 | -0.16 | -0.29 | 0.57
Cc1cc(OCCCN2CCCCC2C)ccc1NC(=O)COc1ccc(Cl)cc1C(=O)c1cc(Cl)cc(C#N)c1 (centres undefined) | 74.2 | 78.3 | 58
COc1cccc(-c2cnc(N)c(-c3nc4ccc(C(F)(F)F)cc4[nH]3)c2)c1 | 4.93 | 5.1 | 1.42
COc1ccc2c(c1)[nH]c1c(/C=C/c3ccc([N+](=O)[O-])cc3)nccc12 | 3.75 | 4.42 | 3.6
COc1ccc2nc3cc(Cl)ccc3c(NCCO)c2c1 | 2.8 | -1.06 | 2.4
O=C(Nc1cccc(C(F)(F)F)c1)NC1CCN(c2ccnc3ccccc23)CC1 | 5.82 | 5.09 | 2.7
Oc1cc(Nc2ccnc3cc(-c4cccc(CN5CCOCC5)c4)ccc23)c(F)cc1Cl | 4.47 | 4.48 | 3.67
CC1(C)CCCC(=Cc2ccc(Br)cc2)C1(O)Cn1ccnc1 (centres undefined) | 27.9 | 20.9 | 13.5
CN(c1ccc(NC(=O)c2ccc(F)cc2)cc1)C1CCN(Cc2cccc(F)c2)C1 (centres undefined) | 1.66 | -0.15 | 3.04
COc1ccc(NC(=O)[C@H](Cc2ccccc2)Nc2nc(NCCN3CCCC3)ncc2C)cc1 | 1.71 | 2.57 | 3.02
Cc1cccc(Nc2c(-c3cc(Br)ccc3O)nc3ncccn23)c1 | 0.12 | -0.3 | -1.33
COc1cc2nc(NCc3cccc(CNC(=O)c4ccc(-c5ccc(C(C)=O)cc5)cc4)c3)nc(N)c2cc1OC | 0.91 | -0.03 | 0.66
Cc1ccccc1C1CCN(C2CCC(NC(=O)c3cncc(-c4ccccc4)c3)CC2)CC1 (centres undefined) | 6.15 | 6.33 | 3.53
Oc1ccc(CNCC2CCN(CC3CCCCC3)CC2)cc1 | 5.22 | 0.53 | 5.43
CCOC(=O)Cn1ccc2c(NCc3ccccc3)nc(C)nc21 | 0.48 | 1.38 | 2.53
Nc1ncc(-c2ccc(F)c(Cl)c2)c(N)n1 | 1.16 | 4.76 | 1.32
COc1cc(Cc2cnc(N)nc2N)ccc1OCc1ccc(-c2csnn2)cc1 | 9.75 | 9.64 | 11.7
Oc1ccc2nc(Nc3ccccc3)nc(NCCc3ccccc3)c2c1 | 7.22 | 6 | 5.72
COc1ccc2nccc(N3CCC(SCCNCc4cc5c(cn4)OCCO5)C3)c2n1 (centres undefined) | 0.61 | 0.85 | -2.04
